Source: PubChem (National Center for Advancing Translational Sciences (NCATS))
Sm TGR inh = qHTS Assay for the Inhibitors of Schistosoma Mansoni Peroxiredoxins; Schistosoma mansoni thioredoxin glutathione reductase (TGR), Q962Y6; purified TGR, DTNB reduction, TNB absorbance 405 nm; Potency, µM (series often up to 114 µM), for the others: at the top dose activity change, negative = inhibition, usual class: inhibitors; 360,000 tested, 3% active; further: potency means the concentration at half of the fitted maximal effect; on the % scale 0 is the no-effect control and ±100 the full control effect; nearly all actives have a fitted effect of over 60% in size
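First, TGR (20 nM dispensed) and NADPH were mixed with compound. Second, a 15 min room-temperature incubation followed. Third, further NADPH and then DTNB were added to start the reaction. Finally, TNB absorbance was monitored kinetically.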
Pf growth 96h = Primary qHTS for delayed death inhibitors of the malarial parasite plastid, 96 hour incubation. AID 504834, 2011. Potency, µM (top dose mostly 28.7 µM), for inactives: at the top dose activity change, negative = inhibition, actives largely listed as inhibitors. P. falciparum luciferase reporter growth, 96 h. 320,000 tested, 6.9% active; further: potency means the concentration at half of the fitted maximal effect; on the % scale 0 is the no-effect control and ±100 the full control effect
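Luminescence readout: decreased luciferase signal marks inhibited growth of reporter-expressing P. falciparum in infected red cells (2% hematocrit, 0.05% parasitemia final), exposed to compound two generations (96 h, 37 C, 5% CO2).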
HCMV antiviral = qHTS Assay for inhibitors of the human cytomegalovirus (HCMV) | HFF cells, HCMV-luciferase reporter, 72 h; stronger effect = lower value | activity change, negative = inhibition, % at 57.5 µM | 410,000 tested, 4.5% active | AID 1259415, 2018; in the data active means activity change below about -60%; inconclusive means no clear call, values can overlap the other calls; inactive means above about -39%; further: on the % scale 0 is the no-effect control and ±100 the full control effect
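Human foreskin fibroblasts infected with luciferase-reporter HCMV at MOI 1 PFU/cell, compounds at two doses. Luciferase measured 72 h post infection; normalized to buffer-only basal and Salinomycin (10uM) controls.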
Pf growth 48h = Primary qHTS for delayed death inhibitors of the malarial parasite plastid, 48 hour incubation; Potency, µM (doses to about 28.7 µM), for inactives: at the top dose activity change, negative = inhibition, actives largely listed as inhibitors; P. falciparum luciferase growth in erythrocytes, 48 h; 310,000 tested, 5.9% active; further: potency means the concentration at half of the fitted maximal effect; on the % scale 0 is the no-effect control and ±100 the full control effect
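Cell-based growth assay: transgenic P. falciparum expressing firefly luciferase, cultured in red cells within RPMI 1640 containing 0.5% w/v Albumax, 24 mM bicarbonate and gentamycin. A drop in luciferase activity indicates inhibition.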
SARS PLpro yeast = qHTS of Yeast-based Assay for SARS-CoV PLP; S. cerevisiae expressing SARS-CoV PLpro, growth rescue; Potency, µM (doses to about 32.9 µM), without a hit: at the highest dose activity, positive = growth rescue, actives largely listed as activators; 330,000 tested, 0.19% active; AID 485353, 2010; calls by dose curve; further: potency means the concentration at half of the fitted maximal effect; 0% is about no effect; nearly all actives have a fitted effect of over 55% in size
HCV inhibitor = qHTS Assay for Inhibitors of Hepatitis C Virus (HCV); 340,000 tested, 3.4% active; Huh7.5.1 HCVcc-Cre infection, luciferase reporter, 44 h; Potency, µM (highest dose often 41.8 µM), without a hit: at the highest dose activity change, negative = inhibition, hits mostly inhibitors; further: potency means the concentration at half of the fitted maximal effect; on the % scale 0 is the no-effect control and ±100 the full control effect
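Compounds are dispensed onto cells plated 4 h earlier at 1,000 per well, with HCVcc-Cre virus (about 0.5 moi) added next. Following 44 h of culture, luminescent signal is measured for 15 sec after 15 min with substrate at room temperature.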
The depositor's hits bear a star; u = inconclusive; x = no result given; [ ] = remark or other dose. Sampled rows, rich in hits. Any-hit rate of the full collection: about 15%. Unless noted, the call rests on the fitted dose curve; in most records, active means well fitted curve in the direction sought with a large enough effect; inconclusive means small, poorly fitted or top-dose-only effect, or another doubt; inactive means no such curve, though single readings can be large; an effect the other way counts as inactive or inconclusive.

SMILES	Sm TGR inh	Pf growth 96h	HCMV antiviral	Pf growth 48h	SARS PLpro yeast	HCV inhibitor
CCOc1ccc(N(CC(=O)Nc2ccc(C)c(C)c2)S(C)(=O)=O)cc1	1.9%	9.8%	164.5	121.7%	3.4%	8.1%
COC(=O)c1ccc(NC(=S)NC2CC(C)(C)NC(C)(C)C2)cc1	-13.9%	20.6%	-29.6	-19.7%	-11.8%	u
CCN(C(=O)COC(=O)c1ccccc1NCCO)c1cccc2ccccc12	-0.9%	10.4µM*	-14.5	u	x	u
COc1ccc(-c2cnc3c(NC=O)cc(-c4cc(OC)c(OC)c(OC)c4)cn23)cc1OC	x	x	65.0	x	x	x
Cc1cccc(-c2cc3nc4c(c(N5CCOCC5)n3n2)CCCC4)c1	-13.0%	74.6%	48.4	u	-27.6%	u
Cc1nc2ccccc2n1-c1ccccc1	0.0%	-15.6%	12.2	-0.7%	10.9%	u
CC(C)C1C(c2ccccc2)N(C)C(c2ccccc2)CC1(O)c1ccccc1 (configuration not stated)	6.4%	x	u	u	-2.6%	13.1%
COc1ccccc1CCC(=O)N(Cc1ccccc1)c1c(N)n(Cc2ccccc2)c(=O)[nH]c1=O	-13.4%	8.28µM*	-3.2	u	-8.7%	1.12µM*
Nc1nc(-c2ccccn2)nc(N)c1Cc1ccc(Cl)cc1Cl	1.4%	1.31µM*	-93.3*	1.85µM*	22.5%	3.55µM*
COc1ccc(CN2CCN(C(=O)CCC(=O)Nc3nnc(CC(C)C)s3)CC2)cc1F	-25.4%	-1.5%	-65.3*	u	15.2%	u
COc1ccccc1CNC(=O)c1cccc(N(C)C)c1	-2.6%	x	0.2	2.3%	-11.3%	-5.1%
CCN(CC(=O)NCc1ccco1)S(=O)(=O)c1ccc(OC)cc1	-0.1%	-2.6%	5.8	u	8.3%	-3.8%
COc1ccc(-c2ccc([C@H]3[C@@H]4C=CCC[C@@]4(C)C(=O)N3Cc3ccccc3)c(F)c2)cc1	-26.3%	u	27.0	u	-4.3%	u
Cc1ccc(CN2C(=O)C(C)Sc3ccc(C#N)cc32)cc1 (configuration not stated)	x	x	-10.0	x	x	x
CC(=O)O[C@H]1CC[C@@]2(C)C(=CC[C@H]3[C@@H]4CC[C@H](C(C)=O)[C@@]4(C)CC[C@@H]32)C1	x	x	24.5	x	x	9.7%
Cn1cnnc1SCc1ccc(C(=O)N=Nc2c(O)n(Cc3ccc(Cl)cc3)c3ccccc23)cc1	-0.1%	3.7µM*	-32.7	2.33µM*	2.0%	10µM*
COc1ccc(Nc2nc(N)nc(CN3CCC(Cc4ccccc4)CC3)n2)cc1	-12.9%	-26.6%	2.2	5.86µM*	5.7%	u
COc1cc(/C(C)=N/N2CCN(c3ccccc3OC)CC2)ccc1O	-21.2%	u	132.2	0.0%	-14.1%	-0.4%
COc1ccc(C2c3c(ccc4ccccc34)Oc3ncn4nc(CO/N=C/c5ccccc5)nc4c32)cc1 (configuration not stated)	-1.0%	x	-19.9	4.2%	9.7%	-5.5%
CCn1c(COc2ccccc2C)nnc1SCC(=O)N1CCN(c2ccccc2)CC1	-17.1%	u	43.8	10.4µM*	-4.7%	u
Cn1cccc1-c1cc(C(=O)N/N=C/C=C/c2ccccc2)[nH]n1	0.0%	u	-15.0	u	-0.5%	u
O=C(O)C=C1CCN(c2ncc(C(F)(F)F)cc2Cl)CC1	-4.0%	u	33.2	36.7%	-7.3%	18.0%
CC1CC2C3CCC4=CC(=O)C=CC4(C)[C@@]3(Cl)C(O)CC2(C)C1(O)C(=O)CO (some centres not stated)	x	x	110.2	x	x	10.3%
C[C@H](NC(=O)N1CCC(Cc2ccccc2)CC1)C(=O)O	-2.4%	-4.1%	u	5.8%	-1.4%	4.9%
COc1ccccc1-c1nnc(NC(=O)c2ccc(S(=O)(=O)N(C)Cc3ccccc3)cc2)o1	4.0%	10.4µM*	x	-13.9%	16.3%	u
